This passage reports inhibition results from PubChem BioAssay AID1566 (Sanford-Burnham Center for Chemical Genomics, 2009).

The campaign covered roughly 290,000 compounds. About 1,800 (0.62%) were called active. Shown is part of a subset that was picked to be rich in actives. Values without a mark were called inactive. Cut-off read from the data, not from the text of the source: active = inhibition above about 50%; inactive = the rest.

For orientation: inhibition means the drop in the measured response relative to a control, in per cent.

A short description of this assay: inhibition of NOD2-driven NF-kB reporter – cell-based, luminescence, uHTS, HEK293 (AID 1566). The note with it: HEK293 NOD2/NF-kB luciferase reporter, at 4 µM, active compounds read high. (A reporter such as luciferase makes a cellular process visible.)
Turning to `COc1ccc(-c2csc(N3CCN(c4cc(C)nc5ccccc45)CC3)n2)cc1OC`, the inhibition was 70% (active).
The value for `Cc1cc(C(=O)CN2C(=O)c3ccccc3C2=O)c(C)n1Cc1cccs1` was 19%; that for `C=CCc1ccccc1OCC(=O)O` was -5.4%.
The value for `S=C(NCc1ccccc1)NN1CCOCC1` was 1.7%; that for `CCOC(=O)c1sc2cccc(Cl)c2c1N` was 10.6%.
In the case of `Cc1onc(-c2ccccc2)c1NC(=O)N(CCC(=O)O)Cc1ccccc1`, the inhibition was 15.3%.
As to `C=CCN(c1ccc(C(=O)Nc2ccc(NC(C)=O)cc2)cc1)S(C)(=O)=O`, the inhibition was 15.2%.
As to `CCOC(=O)N1CCN(C(=O)c2ccc(Cn3c(=S)[nH]c4cc(OCC)c(OCC)cc4c3=O)cc2)CC1`, the inhibition was 43.9%.
The value for `CC(C)(C)c1ccc(C(=O)NC(=S)Nc2nc3c(s2)CCCC3)cc1` was 60.3% (active); that for `Cc1ccc2[nH]c(C)c(/C=C/c3cc[n+](C)cc3)c2c1` was 29.1%.
The value for `O=C(COC(=O)CCC(=O)c1cccs1)Nc1ccc(Cl)cn1` was -14%; that for `Nc1ccc(-c2nc3ccc(N)cc3[nH]2)cc1` was -7%; that for `O=C(NN/C(=N/S(=O)(=O)c1ccc(Cl)cc1)c1ccccc1)c1cccc(Cl)c1` was -51.7%.
`O=c1[nH]c(C2CCN(S(=O)(=O)Cc3ccccc3)CC2)nc2c1nnn2Cc1ccccc1`: the inhibition was 5%.
The value for `Cc1ccc(-c2nc(-c3ccccn3)no2)cc1Cl` was 47.8%; that for `O=C(Nc1nc2c(F)cc(F)cc2s1)c1ccccn1` was 38.3%; that for `COc1ccc(CCNC(=O)C2CCN(S(=O)(=O)c3ccc(-n4cnnn4)cc3)CC2)cc1OC` was 6%.
The value for `O=c1oc2ccc(Cl)cc2cc1-c1nnc(Nc2cccc(C(F)(F)F)c2)s1` was 9%.
The value for `O=C(Nc1c(-c2ccc(F)cc2)nc2ccccn12)c1ccc(F)cc1` was 79.7% (active); that for `COc1cc(CC(=O)Nc2ccc3c(c2)CCC3)cc(OC)c1OC` was 24.2%; that for `NS(=O)(=O)c1ccc(CCNc2ncnc3sccc23)cc1` was 34.1%.
`COc1ccc(CCNC(=O)c2ccc3ccccc3n2)cc1OC`: the inhibition was 6.9%.
Take `COc1ccc(OCC(=O)Nc2cc(-c3nn(C)c(=O)c4ccccc34)ccc2OC)cc1`: the inhibition is 46.6%.
The value for `Cc1nc2ncnn2c(N2CCN(C(c3ccccc3)c3ccccc3)CC2)c1C` was 11.8%.
The value for `Cc1ccccc1C(=O)Oc1cc(N)n(S(=O)(=O)c2ccccc2)n1` was 5.8%; that for `Cc1cccc(OCC(=O)N/N=C2/SCC(=O)N2Cc2ccco2)c1` was 14.5%.
The value for `N#CC1=C(SCc2ccccc2)NC(=O)CC1c1cccc(O)c1` (stereo unspecified) was 12.9%; that for `CC(C)CNC(=S)N1CCN(c2nc(-c3ccc(Cl)cc3)cs2)CC1` was 54.9% (active); that for `CC(C)CN1CCNC(=O)C1CC(=O)NCCCN1CCCc2ccccc21` (stereo unspecified) was 3%.
For `Cc1cccc(C)c1NC(=S)NCc1ccncc1`, the inhibition is 7.5%.
As to `COc1ccccc1NC1=C(C)C(=O)CC1`, the inhibition was 5.8%.
The value for `Oc1ccc(N=Nc2c(O)ccc3ccccc23)cc1` was 17%; that for `Cc1ccccc1NC(=O)N1CCCC(c2nc(-c3ccc(C(C)C)cc3)no2)C1` (stereo unspecified) was 72.9% (active); that for `CC1(C)CC(=O)C=C(C(=O)N2CCCC(C(=O)c3cccc(C(F)(F)F)c3)C2)O1` (stereo unspecified) was 15.7%.
The value for `Cc1cc(NC(=O)CSc2ccc3c(c2)OCCO3)no1` was 14.9%; that for `Cc1ccc(CN2CCCN(C)CC2)c(C)c1` was -3.4%.
The value for `O=C(Cc1ccccc1)NNC(=O)C1CC=CCC1` (stereo unspecified) was 5.2%.
As for `COc1ccc(S(=O)(=O)Nc2cc(OC)c(NC(=O)c3ccco3)cc2OC)cc1`, the inhibition was 19.5%.
The value for `COc1ccc(/C=C/c2c(-c3ccc(OC)cc3)oc3ccc(-c4ccc(OC)cc4)cc23)cc1` was 4.5%.
The value for `CCC/C(=N\NC(=O)CNC(=O)/C=C/c1ccco1)c1ccccc1` was 6.6%.
The value for `COc1ccc(N(CC(=O)NC(C)(C)C)C(=O)CCC(=O)Nc2nccs2)cc1` was 5.1%.
Take `O=C(CSc1nc(-c2ccco2)cc(C(F)(F)F)n1)N1CCSCC1`: the inhibition is 13.4%.
The value for `COc1cc(C(=O)OCC(C)=O)c([N+](=O)[O-])cc1OC` was 0.4%; that for `CCN=C1NN=C(c2ccc(C)cc2)CS1` was -71.4%.
As to `CC1CCN(c2ccc(S(=O)(=O)N3CCC(C)CC3)cc2N)CC1`, the inhibition is 50.3% (active).
The value for `Nc1cc(=O)[nH]c(SCC(=O)Nc2cccc([N+](=O)[O-])c2)n1` was 0.5%; that for `c1ccc2c(-c3c[nH]c4ccccc34)c3ccccc3nc2c1` was 0%; that for `C[C@@H]1C(=O)O[C@H]2[C@H]1CC[C@@]1(C)C(=O)C=C[C@@](C)(O)[C@H]21` was 1.1%.
The value for `c1ccc(-c2noc(-c3ccncc3)n2)nc1` was -43.2%; that for `CS(=O)(=O)c1cc([N+](=O)[O-])c(Sc2nc3ccccc3[nH]2)c([N+](=O)[O-])c1` was 4.3%; that for `Cc1ccc(NS(=O)(=O)c2cccc(C(=O)NNC(=O)c3cccn3C)c2)c(C)c1` was -2.3%.
The value for `CN1C(=O)/C(=C\c2ccccc2F)Sc2ccc(C(=O)NC3CCN(Cc4ccccc4)CC3)cc21` was 58.2% (active).
For the compound `CCOCCCn1cnc2c(c1=O)c1nc3ccccc3nc1n2-c1ccc(C)cc1`, the inhibition was 24.1%.
The value for `O=C(CC1C(=O)NCCN1C(=O)Nc1ccc(Cl)cc1)Nc1ccc(F)cc1` (stereo unspecified) was 8.1%; that for `COc1cc(OC)c(OC)cc1/C=C1/Cc2ccccc2C1=O` was 26.6%; that for `COc1ccccc1NS(=O)(=O)c1cccc(C(=O)NN=C2CCCC2)c1` was 4.3%.
The value for `COc1ccc(OCC(=O)Nc2cccc(NC(=O)c3ccco3)c2)cc1` was 1.8%; that for `Cc1ccc(NC(=O)C(CC(C)C)NC(N)=O)cc1Cl` (stereo unspecified) was -3.3%; that for `COc1ccccc1C(=O)NCCC(=O)NCCOc1ccccc1` was 16.2%.
The value for `Cc1cccnc1CCNC(=O)c1ccc(OC2CCN(Cc3ccccn3)CC2)cc1` was 2.1%; that for `Cc1ccc(NC(=O)c2cc(C)n(-c3ccccc3)c2C)cc1` was 52% (active); that for `O=C(c1cc(-c2cccc(Cl)c2)on1)N1CCCCCC1` was -44.3%.
For `COC(=O)Cc1ccc(NC(=O)c2ccc(NC(=O)c3ccco3)cc2)cc1`, the inhibition is 0.9%.
The value for `O=C(O)CSCC(=O)Nc1ccc(C2CCCCC2)cc1` was 73.5% (active); that for `COCCn1c(C)cc(C(=O)COc2cccnc2[N+](=O)[O-])c1C` was 4.6%; that for `Cc1ccc2c(c1)sc(-c1ccc(N(C)C)cc1)[n+]2C` was 51% (active).
The value for `CCOC(=O)C1=NN(c2ccccc2)C2C(=O)N(c3ccccc3OC)C(=O)C12` (stereo unspecified) was 21.2%.
The value for `O=C(CCl)Nc1ccccc1Sc1ccccc1` was -24.6%.
`Cn1c(N/N=C/c2cc3ccccc3nc2Cl)nc2ccccc21`: the inhibition was -51%.
The value for `CN=c1scc(-c2ccccc2F)n1/N=C/c1ccc(O)c(O)c1O` was 18.1%; that for `Nc1cc(=O)[nH]c(SCc2ccc(Cl)cc2Cl)n1` was 58.1% (active); that for `CCC(=O)N1CCc2cc(S(=O)(=O)CCC(=O)NC(C)CC)ccc21` (stereo unspecified) was 10.4%.
The value for `CCCCn1c(N)c(N(CCOC)C(=O)c2ccc(Cl)c(S(=O)(=O)N3CCCC3)c2)c(=O)[nH]c1=O` was -2.8%; that for `CC(CCc1ccco1)N(C)S(=O)(=O)c1csc(C(N)=O)c1` (stereo unspecified) was 15%; that for `Cc1cc(C(=O)OCC(=O)Nc2cc(S(=O)(=O)N(C)C)ccc2Cl)c2ccccc2n1` was 10.5%.
Consider `NS(=O)(=O)c1ccc(CCNC(=O)c2cc(-c3ccc(Br)cc3)nc3ccccc23)cc1`, for which the inhibition was -18.4%.
As for `CCN1CCN(Cc2ccc(NC(=O)c3ccc(C)c(NC(=O)C(=O)c4c[nH]c5ccccc45)c3)cc2C(F)(F)F)CC1`, the inhibition is 57% (active).
Turning to `CCOc1ccc(N=C2NC(=O)S/C2=C\c2ccc(Cl)cc2)cc1`, the inhibition is -11%.
The value for `O=C(O)c1c2c(nc3ccccc13)/C(=C/c1ccc(O)cc1)CC2` was 72.4% (active); that for `c1ccc(COCCC2CO2)cc1` (stereo unspecified) was -8.4%; that for `Cc1ccc(C)c(OCC(=O)Nc2nc3ccc([N+](=O)[O-])cc3s2)c1` was 25.2%.
The value for `Cc1ccc(S(=O)(=O)NC(=O)c2cc(C)n(-c3ccccc3)c2C)cc1` was 13.4%.
The value for `O=C(Nc1cccc2ccccc12)C1CCN(C(=O)NCc2ccccc2)CC1` was -12.5%.
For `COc1ccc(-c2cnn3cc(-c4cccc(Cl)c4)cnc23)cc1`, the inhibition was -3.7%.
The value for `O=C(/C=C/c1ccccc1)NC(=S)NNC(=O)c1cnccn1` was 20.5%.
The value for `CCSc1nsc(NC(=O)Nc2cccc(OC)c2)n1` was 17.5%; that for `Cn1c(=O)oc2cc(S(=O)(=O)NCCC(=O)NC3CCCC3)ccc21` was -0.1%.
For the compound `COc1ccc(CN(C)S(=O)(=O)c2nnc(NC(=O)c3cccc(OC)c3)s2)cc1`, the inhibition was 29.7%.
The value for `Cc1cc(C2=NNC(=NC3CC3)SC2)c(C)n1-c1ccccc1` was 90.5% (active).
The value for `O=C(/C=C/c1cn(-c2ccccc2)nc1-c1cccnc1)N1CCCCC1` was 10%; that for `COc1ccc(-n2c(-c3ccc(Br)cc3)c[n+]3c2CCc2ccccc2-3)cc1` was 31.4%.
The value for `COc1ccc(-n2c(C)cc(C3=NNC(=NC4CC4)SC3)c2C)cc1` was -16.5%.
For `CCOc1ccc2[nH]c(=O)c(CN(CC3CCCN3CC)C(=O)NCc3ccccc3)cc2c1` (stereo unspecified), the inhibition is 13.6%.
The value for `COc1ccc(-n2cnnc2SCC(=O)c2ccc(S(=O)(=O)N3CCOCC3)cc2)cc1` was 2.6%.
The value for `NC(=O)CSc1nnc(-c2ccccc2Br)n1-c1cccc(C(F)(F)F)c1` was 5.9%.
For the compound `CCOC(=O)N1CCC(NC(=O)c2ccc3c(c2)N(C)CCS3)CC1`, the inhibition is 4.6%.
Consider `Cc1ccc2nc(-c3ccccc3)cn2c1`, for which the inhibition is 26.7%.
Regarding `CC(=O)Nc1ccc(NC(=O)c2sc(-c3ccccc3)nc2C)cc1`, the inhibition is 19.3%.
The value for `CCOc1ccc(-c2ccc(SCC(=O)Nc3nnc(CC)s3)nn2)cc1` was -117%; that for `CCOCCCNC(=O)/C(C#N)=C/c1ccc(C(=O)OC)cc1` was 15.4%; that for `O=[N+]([O-])c1cc(Cl)ccc1NCCNc1ncc(C(F)(F)F)cc1Cl` was 12.4%.
